# Reference: the supplement of paper PMC8728848
# The sample as a whole holds a higher share of the strongest signals than the screen did.
# Legend:
# Test in all cases: glycan array binding signal (z-score within array); higher = stronger binding
# Details in all cases: glycan notation: IUPAC condensed, linker removed
# Fuc(a1-2)Gal = target: Fuc(a1-2)Gal
# Summary of the method: (§1)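 From the Consortium for Functional Glycomics database, 3228 arrays were curated, keeping only those whose protein sequence was available. Binding is given as a within-array Z-score averaged across arrays sharing a protein sequence and across linkers. Negative Z-scores can be read as non-binding.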
# [1] = target: Fuc(a1-2)Gal(b1-3)GlcNAc(b1-2)Man(a1-3)[Fuc(a1-2)Gal(b1-3)GlcNAc(b1-2)Man(a1-6)]Man(b1-4)GlcNAc(b1-4)GlcNAc
# Summary of the method: as §1
# [2] = target: Fuc(a1-2)Gal(b1-4)[Fuc(a1-3)]GlcNAc(b1-2)[Fuc(a1-2)Gal(b1-4)[Fuc(a1-3)]GlcNAc(b1-4)]Man(a1-3)[Fuc(a1-2)Gal(b1-4)[Fuc(a1-3)]GlcNAc(b1-2)Man(a1-6)]Man(b1-4)GlcNAc(b1-4)GlcNAc
# Summary of the method: as §1
# [3] = target: Fuc(a1-2)[Gal(a1-3)]Gal(b1-3)GlcNAc(b1-2)Man(a1-3)[Fuc(a1-2)[Gal(a1-3)]Gal(b1-3)GlcNAc(b1-2)Man(a1-6)]Man(b1-4)GlcNAc(b1-4)GlcNAc
# Summary of the method: as §1
# [4] = target: Fuc(a1-2)[Gal(a1-3)]Gal(b1-3)GlcNAc(b1-2)Man(a1-3)[Fuc(a1-2)[Gal(a1-3)]Gal(b1-3)GlcNAc(b1-2)Man(a1-6)]Man(b1-4)GlcNAc(b1-4)[Fuc(a1-6)]GlcNAc
# Summary of the method: as §1
# [5] = target: Fuc(a1-2)[Gal(a1-3)]Gal(b1-3)GlcNAc(b1-3)GalNAc
# Summary of the method: as §1
# [6] = target: Fuc(a1-2)[Gal(a1-3)]Gal(b1-4)GlcNAc
# Summary of the method: as §1
# [7] = target: Fuc(a1-2)[Gal(a1-3)]Gal(b1-4)[Fuc(a1-3)]GlcNAc(b1-3)GalNAc
# Summary of the method: as §1
# [8] = target: Fuc(a1-2)[GalNAc(a1-3)]Gal(b1-3)GalNAc(a1-3)[Fuc(a1-2)]Gal(b1-4)GlcNAc
# Summary of the method: as §1
# [9] = target: Gal(a1-3)Gal(b1-4)GlcNAc(b1-2)Man
# Summary of the method: as §1
# [10] = target: Gal(a1-3)[Gal(a1-4)]Gal(b1-4)GlcNAc
# Summary of the method: as §1
# Gal(a1-6)Glc = target: Gal(a1-6)Glc
# Summary of the method: as §1
# Gal(b1-3)GalNAc(b1-3)Gal = target: Gal(b1-3)GalNAc(b1-3)Gal
# Summary of the method: as §1
# Gal(b1-3)GlcNAc = target: Gal(b1-3)GlcNAc
# Summary of the method: as §1
# [11] = target: Gal(b1-3)[Fuc(a1-4)]GlcNAc(b1-3)Gal(b1-4)[Fuc(a1-3)]GlcNAc
# Summary of the method: as §1
# [12] = target: Gal(b1-3)[Fuc(a1-4)]GlcNAc(b1-6)GalNAc
# Summary of the method: as §1
# [13] = target: Gal(b1-3)[Neu5Ac(a2-6)]GlcNAc(b1-4)Gal(b1-4)Glc
# Summary of the method: as §1
# Gal(b1-4)Glc = target: Gal(b1-4)Glc
# Summary of the method: as §1
# [14] = target: Gal(b1-4)GlcNAc(b1-2)Man(a1-3)[Gal(b1-4)GlcNAc(b1-2)Man(a1-6)][Gal(b1-4)GlcNAc(b1-4)]Man(b1-4)GlcNAc(b1-4)[Fuc(a1-6)]GlcNAc
# Summary of the method: as §1
# [15] = target: Gal(b1-4)GlcNAc(b1-2)[Gal(b1-4)GlcNAc(b1-6)]Man(a1-6)[Gal(b1-4)GlcNAc(b1-2)Man(a1-3)]Man(b1-4)GlcNAc(b1-4)GlcNAc
# Summary of the method: as §1
# [16] = target: Gal(b1-4)GlcNAc(b1-3)Gal(b1-4)Glc
# Summary of the method: as §1
# [17] = target: Gal(b1-4)GlcNAc(b1-3)Gal(b1-4)GlcNAc(b1-3)Gal(b1-4)GlcNAc(b1-2)Man(a1-3)[Gal(b1-4)GlcNAc(b1-3)Gal(b1-4)GlcNAc(b1-3)Gal(b1-4)GlcNAc(b1-2)Man(a1-6)]Man(b1-4)GlcNAc(b1-4)[Fuc(a1-6)]GlcNAc
# Summary of the method: as §1
# [18] = target: Gal(b1-4)GlcNAc(b1-3)Gal(b1-4)GlcNAc(b1-3)GalNAc
# Summary of the method: as §1
# [19] = target: Gal(b1-4)GlcNAc(b1-3)GalNAc
# Summary of the method: as §1
# Gal3S(b1-3)GalNAc = target: Gal3S(b1-3)GalNAc
# Summary of the method: as §1
# Gal6S(b1-3)GlcNAc = target: Gal6S(b1-3)GlcNAc
# Summary of the method: as §1
# [20] = target: GalNAc(b1-3)Gal(a1-6)Gal(b1-4)Glc
# Summary of the method: as §1
# Glc(b1-4)Glc = target: Glc(b1-4)Glc
# Summary of the method: as §1
# [21] = target: GlcNAc(b1-2)[GlcNAc(b1-4)]Man(a1-3)[GlcNAc(b1-4)][GlcNAc(b1-2)[GlcNAc(b1-6)]Man(a1-6)]Man(b1-4)GlcNAc(b1-4)GlcNAc
# Summary of the method: as §1
# [22] = target: GlcNAc(b1-3)Gal(b1-4)GlcNAc(b1-3)Gal(b1-4)GlcNAc(b1-3)Gal(b1-4)GlcNAc(b1-3)Gal(b1-4)GlcNAc(b1-2)[GlcNAc(b1-3)Gal(b1-4)GlcNAc(b1-3)Gal(b1-4)GlcNAc(b1-3)Gal(b1-4)GlcNAc(b1-3)Gal(b1-4)GlcNAc(b1-6)]Man(a1-6)[GlcNAc(b1-3)Gal(b1-4)GlcNAc(b1-3)Gal(b1-4)GlcNAc(b1-3)Gal(b1-4)GlcNAc(b1-3)Gal(b1-4)GlcNAc(b1-2)Man(a1-3)]Man(b1-4)GlcNAc(b1-4)[Fuc(a1-6)]GlcNAc
# Summary of the method: as §1
# [23] = target: GlcNAc(b1-3)Gal(b1-4)GlcNAc(b1-6)[GlcNAc(b1-3)]Gal(b1-4)GlcNAc
# Summary of the method: as §1
# [24] = target: GlcNAc(b1-3)[GlcNAc(b1-4)][GlcNAc(b1-6)]GlcNAc
# Summary of the method: as §1
# [25] = target: GlcNAc6S(b1-3)Gal(b1-4)GlcNAc
# Summary of the method: as §1
# [26] = target: Man(a1-2)Man(a1-3)[Man(a1-2)Man(a1-6)]Man(a1-6)[Man(a1-2)Man(a1-2)Man(a1-3)]Man
# Summary of the method: as §1
# [27] = target: Neu5Ac(a2-3)Gal(b1-3)GlcNAc(b1-6)GalNAc
# Summary of the method: as §1
# [28] = target: Neu5Ac(a2-3)Gal(b1-3)[Fuc(a1-4)]GlcNAc(b1-3)Gal(b1-3)[Fuc(a1-4)]GlcNAc
# Summary of the method: as §1
# [29] = target: Neu5Ac(a2-3)Gal(b1-3)[GlcNAc(b1-6)]GalNAc
# Summary of the method: as §1
# [30] = target: Neu5Ac(a2-3)Gal(b1-4)GlcNAc(b1-2)Man
# Summary of the method: as §1
# [31] = target: Neu5Ac(a2-3)Gal(b1-4)[Fuc(a1-3)]GlcNAc(b1-3)Gal
# Summary of the method: as §1
# [32] = target: Neu5Ac(a2-3)[GalNAc(b1-4)]Gal(b1-4)GlcNAc(b1-3)GalNAc
# Summary of the method: as §1
# [33] = target: Neu5Ac(a2-6)Gal(b1-4)GlcNAc(b1-2)Man
# Summary of the method: as §1
# [34] = target: Neu5Ac(a2-6)Gal(b1-4)GlcNAc(b1-2)Man(a1-3)[Neu5Ac(a2-6)Gal(b1-4)GlcNAc(b1-2)Man(a1-6)]Man(b1-4)GlcNAc(b1-4)GlcNAc
# Summary of the method: as §1
# [35] = target: Neu5Ac(a2-6)Gal(b1-4)GlcNAc(b1-2)Man(a1-6)[GlcNAc(b1-2)Man(a1-3)]Man(b1-4)GlcNAc(b1-4)GlcNAc
# Summary of the method: as §1
# [36] = target: Neu5Ac(a2-6)Gal(b1-4)GlcNAc(b1-3)Gal(b1-4)GlcNAc(b1-3)Gal(b1-4)GlcNAc(b1-2)Man(a1-3)[Neu5Ac(a2-6)Gal(b1-4)GlcNAc(b1-3)Gal(b1-4)GlcNAc(b1-3)Gal(b1-4)GlcNAc(b1-2)Man(a1-6)]GalNAc
# Summary of the method: as §1
# [37] = target: Neu5Ac(a2-6)Gal(b1-4)GlcNAc(b1-3)Gal(b1-4)GlcNAc(b1-3)[Neu5Ac(a2-6)Gal(b1-4)GlcNAc(b1-3)Gal(b1-4)GlcNAc(b1-6)]GalNAc
# Summary of the method: as §1
# [38] = target: Neu5Ac(a2-6)Gal(b1-4)GlcNAc(b1-6)GalNAc
# Summary of the method: as §1
# Neu5Ac(a2-8)Neu5Ac = target: Neu5Ac(a2-8)Neu5Ac
# Summary of the method: as §1
# [39] = target: Neu5Ac(a2-8)Neu5Ac(a2-8)Neu5Ac(a2-3)[GalNAc(b1-4)]Gal(b1-4)Glc
# Summary of the method: as §1
# [40] = target: Neu5Gc(a2-3)Gal(b1-3)GlcNAc
# Summary of the method: as §1
# [41] = target: Neu5Gc(a2-8)Neu5Gc(a2-3)Gal(b1-4)GlcNAc
# Summary of the method: as §1
binder,measurement,setting,value
"CcfD (Bacteroides fragilis), Q5L9G4 (protein) MKKQNSIYTLLIALLCFVSSCDYLGVSDQLAGGLQNTEQVFDNVSYTKRWYANVFAGIPDYSGINSVNVGAFKNPWTGMCDELVVGYGNSSKYNNSDRNAANMGFHRYGDCYKYIRQANIFLQKAHPIMTTGTQGDQLLEDELTQMKANVRFMRAFYHYLLFEQYGPIILVKDKIYNATEDQDVPRNTVDEVIEYIDSELTAVASELTQEPIFEDKDYRAWPTKGVALAVRAKLWLYAASPLLNGGYREALSVTNPDGTRLFPDYDAGKWEKALAACKDFIDYAEAGRYELYKEYKDDNGAVIDPDKSVYNLFQKYTHEIIWATANNDWGGMNGDAFDRRIAPRCEKNGLGSTGVTQELVDAFYMKDGFPVSATAYLPQSTLYQEEGYGTYKDQNDNFSKKYTNVTVSNRYLNREPRFYNTVFFNGRQWPVSCNQVLFYNGGNSGVQEGQATLTGYMLFKRFNRSVSLTNPGVASQFRPSIIFRLADFYLMYAEAANEVNPNDARVLKYLNLVRERAGLPDIETLNPAIRGNQELQRAAIQRERQIELATEGQRYFDVRRWMIADKNGEGRQNGYVHGMNVRGESNDKEDFNRIVEASQIVFNRKMYLYPMPDSEMRKTKNLVQNPGW",glycan array binding signal (z-score),Fuc(a1-2)Gal,0.811
same,glycan array binding signal (z-score),[1],5.05
same,glycan array binding signal (z-score),[2],3.75
same,glycan array binding signal (z-score),[3],2.68
same,glycan array binding signal (z-score),[4],0.2
same,glycan array binding signal (z-score),[5],0.095
same,glycan array binding signal (z-score),[6],0.056
same,glycan array binding signal (z-score),[7],0.64
same,glycan array binding signal (z-score),[8],2.62
same,glycan array binding signal (z-score),[9],-0.588
same,glycan array binding signal (z-score),[10],-1.43
same,glycan array binding signal (z-score),Gal(a1-6)Glc,-0.384
same,glycan array binding signal (z-score),Gal(b1-3)GalNAc(b1-3)Gal,-0.456
same,glycan array binding signal (z-score),Gal(b1-3)GlcNAc,0.42
same,glycan array binding signal (z-score),[11],2.86
same,glycan array binding signal (z-score),[12],-0.036
same,glycan array binding signal (z-score),[13],0.607
same,glycan array binding signal (z-score),Gal(b1-4)Glc,-0.056
same,glycan array binding signal (z-score),[14],3.04
same,glycan array binding signal (z-score),[15],-0.896
same,glycan array binding signal (z-score),[16],0.627
same,glycan array binding signal (z-score),[17],1.57
same,glycan array binding signal (z-score),[18],0.43
same,glycan array binding signal (z-score),[19],-0.998
same,glycan array binding signal (z-score),Gal3S(b1-3)GalNAc,0.942
same,glycan array binding signal (z-score),Gal6S(b1-3)GlcNAc,1.26
same,glycan array binding signal (z-score),[20],-0.64
same,glycan array binding signal (z-score),Glc(b1-4)Glc,1.59
same,glycan array binding signal (z-score),[21],-0.548
same,glycan array binding signal (z-score),[22],6.49
same,glycan array binding signal (z-score),[23],0.069
same,glycan array binding signal (z-score),[24],2.83
same,glycan array binding signal (z-score),[25],-0.516
same,glycan array binding signal (z-score),[26],2.93
same,glycan array binding signal (z-score),[27],-0.64
same,glycan array binding signal (z-score),[28],-0.68
same,glycan array binding signal (z-score),[29],0.22
same,glycan array binding signal (z-score),[30],-0.338
same,glycan array binding signal (z-score),[31],0.036
same,glycan array binding signal (z-score),[32],0.036
same,glycan array binding signal (z-score),[33],-0.522
same,glycan array binding signal (z-score),[34],0.561
same,glycan array binding signal (z-score),[35],4.06
same,glycan array binding signal (z-score),[36],2.39
same,glycan array binding signal (z-score),[37],2.75
same,glycan array binding signal (z-score),[38],-1.06
same,glycan array binding signal (z-score),Neu5Ac(a2-8)Neu5Ac,-0.378
same,glycan array binding signal (z-score),[39],-0.936
same,glycan array binding signal (z-score),[40],-0.456
same,glycan array binding signal (z-score),[41],-1.19
